Test results: PubChem BioAssay (NCATS)
Records with an inconclusive call do not appear. The source made the active and inactive calls. Unless noted, the call rests on the fitted dose curve; in most records, active means well fitted curve in the direction sought with a large enough effect; inconclusive means small, poorly fitted or top-dose-only effect, or another doubt; inactive means no such curve, though single readings can be large; an effect the other way counts as inactive or inconclusive.

What was measured:
[1] = AP1 Signaling Pathway (AID 357; active means well fitted curve in either direction with a large enough effect, not every such curve was filed as active;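 further: ME-180 reporter cells stimulated with EGF at its EC50 level; on the % scale 0 is the no-effect control and ±100 the full control effect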)
Method in brief: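 Read-out was the 460nm/530nm emission ratio (excitation 405nm) after CCF4 loading for 2.5 hours at room temperature. Cells carried an AP-1-driven beta-lactamase reporter, were stimulated with EC50 EGF plus compound for 5 hours, and AC50 values came from titrations.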

[2] = biological target: Cytochrome P450 1A2 (Homo sapiens) (UniProt P05177); test: p450-cyp1a2 (AID 410; calls by dose curve; further: potency means the concentration at half of the fitted maximal effect;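 on activity change, negative = inhibition: -100% = full effect of reference inhibitor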)
Method in brief: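 20nM CYP1A2, 100uM Luciferin-ME (=Km), 100mM KPO4; cpd 10 min RT; +NADPH regen, 60 min RT; stop/detect 20 min; luminescence. Normalized to furafylline 57 uM = full inhibition.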

[3] = NFAT Signaling Pathway (AID 444; active means well fitted curve in either direction with a large enough effect, not every such curve was filed as active;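 further: carbachol stimulus at about its EC50 of 1 µM final; on the % scale 0 is the no-effect control and ±100 the full control effect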); details: Jurkat NFAT-bla M1, carbachol, beta-lactamase ratio, 5 h; at 17.2 µM (top of the series) unless noted
Method in brief: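 Read-out: CCF4 FRET ratio (460 nm/530 nm) after 1 h RT dye loading, used for %activity and AC50 from titration series. Cells: Jurkat NFAT-β-lactamase/M1 line, treated with compound plus 1 uM carbachol for 5 h, 37 °C.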

[4] = Stat Signaling Pathway (AID 446; active means well fitted curve in either direction with a large enough effect, not every such curve was filed as active;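 further: ME-180 cervical cancer cells given 40 pM IL-6 alongside compound; SIE-controlled beta-lactamase reporter measured as 460/530 nm FRET emission ratio; on the % scale 0 is the no-effect control and ±100 the full control effect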)
Method in brief: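 FRET read-out (405 nm excitation, 460/530 nm emission) of a beta-lactamase reporter under a STAT-inducible element in ME-180 cervical carcinoma cells. Cells with compound receive 40 pM IL-6 for 5 h. Values are normalised to AC90 stimulation and AC90 JAK-inhibitor controls.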

[5] = biological target: Glucocorticoid receptor (Homo sapiens) (UniProt P04150); test: GR-GFP Redistribution (AID 450;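 active means compounds whose dose series gives a full or clear partial fitted curve of increased nuclear translocation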; further: potency means the concentration at half of the fitted maximal effect); details: U2OS GR-GFP nuclear translocation, laser cytometry, 2 h
[6] = biological target: Mitogen-activated protein kinase 10 (Mus musculus) (UniProt Q61831); test: JNK3 AlphaScreen Assay (AID 530; active means well fitted curve in either direction with a large enough effect, not every such curve was filed as active;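 further: kinase came from lysate of stimulated human HepG2 cells; signal reports phosphorylation of biotinylated GST-cJun 1-79 at Ser73 with 10 µM ATP; on the % scale 0 is the no-effect control and ±100 the full control effect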)
Method in brief: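 Kinase buffer: 20 mM Tris-HCl pH 7.6, 10 mM MgCl2, 1 mM DTT, 0.1 mM Na3VO4, 0.01% Tween-20; ATP 10 uM. Substrate biotin-GST-cJun(1-79), enzyme from activated HepG2 lysates. Detection by Ser73 phospho-antibody AlphaScreen.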

[7] = biological target: 3',5'-cyclic-AMP phosphodiesterase 4B (Homo sapiens) (UniProt Q07343); test: qHTS Assay for Inhibitors of PDE-IV (AID 607; active means well fitted activation curve with a large enough effect in the main read-out, with a control signal flat, not every such curve was filed as active; further: % of control where 0% means no effect)
Method in brief: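 Cell-based read-out of cAMP via a modified cyclic nucleotide-gated channel and membrane potential dye (535/590 nm) in HEK293 cells expressing PDE4 endogenously. Compounds tested up to 22.9 uM final; 100 uM RO 20-1724 reference.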

[8] = qHTS Assay for Lipid Storage Modulators (AID 1519; calls by dose curve); details: Drosophila S3 cells, BODIPY lipid droplet/cell ratio, laser cytometry, cells loaded with oleic acid
Method in brief: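 Cells seeded at 5,000 per well were treated with compounds over a concentration series and loaded with oleic acid (400 uM, as added). Lipid droplet fluorescence (488 nm excitation, 500-530 nm channel) was read by laser-scanning cytometry and normalized to 20 uM Triacsin C.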

[9] = biological target: Ubiquitin carboxyl-terminal hydrolase 1 (Homo sapiens) (UniProt O94782); test: Inhibitors of USP1/UAF1: Pilot qHTS (AID 504865);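 further: rhodamine fluorescence freed from ubiquitin-rhodamine substrate followed over time; top concentration of the series differs between compounds; on the % scale 0 is the no-effect control and ±100 the full control effect; nearly all actives have a fitted effect of over 35% in size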
Method in brief: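 Kinetic fluorescence assay: 1nM USP1/UAF1, 15 min compound preincubation, then 150nM Ub-Rho; 480/540 nm.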

[10] = biological target: Glucocorticoid receptor (Homo sapiens) (UniProt P04150); test: GR-EFC Redistribution (AID 451; calls by dose curve; further: potency means the concentration at half of the fitted maximal effect); details: CHO-K1 GR-EFC translocation, beta-gal luminescence, 2 h
Method in brief: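 Translocation of GR-ED fusion to nuclear EA restores b-gal, read by luminescence after 1 h room-temperature detection. Engineered CHO-K1 biosensor cells, 1,000/well, exposed 2 h at 37 C to titrations up to 46 uM final.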

[11] = biological target: Luciferin 4-monooxygenase (Photinus pyralis) (UniProt P08659); test: Biochemical firefly luciferase enzyme assay for NPC (AID 624030);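 further: purified P. pyralis luciferase at 10 nM with luciferin and ATP substrate; 0% = DMSO and -100% = full luciferase inhibition by PTC124 control; nearly all actives have a fitted effect of over 70% in size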
Method in brief: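 Direct inhibition of firefly luciferase enzyme (10 nM final, 50 mM Tris Acetate) assessed by luminescence within 5 minutes. Percent activity scaled between DMSO and PTC124 positive control, with concentration-effect curves classified by fit quality and response.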

[12] = S16 Schwann cell viability assay (CellTiter-Glo assay) (AID 624031);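 further: cellular ATP luminescence as a viability measure; plate controls were DMSO-treated cells for no effect and cell-free wells for full effect; nearly all actives have a fitted effect of over 70% in size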
Method in brief: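 Native S16 rat Schwann cells, 500-750 cells/well in DMEM with 10% FBS, dosed with compound after overnight culture and incubated 24h at 37 degree Celsius/5% CO2. Viability by CellTiter-Glo luminescence; % activity normalized to no-cell wells and DMSO-treated cells.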

[13] = S16 Schwann cell PMP22 intronic element beta-lactamase assay (AID 624044; calls by dose curve;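 further: 0% = DMSO and -100% = potassium clavulanate positive control; nearly all actives have a fitted effect of over 15% in size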)
Method in brief: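 Beta-lactamase reporter under a PMP22 intronic regulatory element in stable S16 rat Schwann cells; 24 h compound exposure. 460 nm blue signal normalized between DMSO (0%) and potassium clavulanate, with 535 nm FRET tracking viability; curves classed by r2 and response.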

[14] = qHTS profiling for inhibitors of Plasmodium falciparum proliferation (AID 504749);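 further: 0% = DMSO vehicle and full inhibition = artemisinin control; nearly all actives have a fitted effect of over 60% in size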; details: P. falciparum in erythrocytes, SYBR Green DNA, 72 h, at 12.8 µM (top of the series)
Method in brief: (§1)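 In a 72 h erythrocytic culture (37 C, humidified, 5% CO2) at 2.5% hematocrit and 0.3% starting parasitemia, compounds were tested; SYBR Green I in detergent lysis buffer stained parasite DNA overnight.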

C2A = test: as above; details: P. falciparum in erythrocytes, SYBR Green DNA, 72 h; series mostly up to 12.8 µM
Method in brief: as §1

CP217 = test: as above; details: P. falciparum in erythrocytes, SYBR Green DNA, 72 h; series mostly up to 12.8 µM
Method in brief: as §1

CP250 = test: as above; details: P. falciparum in erythrocytes, SYBR Green DNA, 72 h; series mostly up to 12.8 µM
Method in brief: as §1

FAB9 = test: as above; details: P. falciparum in erythrocytes, SYBR Green DNA, 72 h; series mostly up to 12.8 µM
Method in brief: as §1

JCK = test: as above; details: P. falciparum in erythrocytes, SYBR Green DNA, 72 h; series mostly up to 12.8 µM
Method in brief: as §1

SC27B = test: as above; details: P. falciparum in erythrocytes, SYBR Green DNA, 72 h; series mostly up to 12.8 µM
Method in brief: as §1

[15] = measured here: cell count channel max response
[16] = measured here: lipid channel max response

Cytochrome P450 1A2 (Homo sapiens), sequence (P05177 whole entry, looked up): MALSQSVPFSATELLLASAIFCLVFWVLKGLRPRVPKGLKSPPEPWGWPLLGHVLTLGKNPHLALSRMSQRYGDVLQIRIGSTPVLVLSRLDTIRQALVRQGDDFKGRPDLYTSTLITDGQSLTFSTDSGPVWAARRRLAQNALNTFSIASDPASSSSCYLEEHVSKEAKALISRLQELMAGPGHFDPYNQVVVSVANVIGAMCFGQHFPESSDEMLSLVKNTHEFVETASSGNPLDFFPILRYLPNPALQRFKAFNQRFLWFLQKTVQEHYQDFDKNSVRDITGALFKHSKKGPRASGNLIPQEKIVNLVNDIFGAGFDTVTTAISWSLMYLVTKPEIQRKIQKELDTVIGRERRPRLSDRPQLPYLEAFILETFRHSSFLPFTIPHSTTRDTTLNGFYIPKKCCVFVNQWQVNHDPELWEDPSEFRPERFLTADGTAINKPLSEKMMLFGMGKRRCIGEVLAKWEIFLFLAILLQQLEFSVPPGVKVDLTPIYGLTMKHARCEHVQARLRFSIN
Luciferin 4-monooxygenase (Photinus pyralis), sequence (P08659 whole entry, looked up): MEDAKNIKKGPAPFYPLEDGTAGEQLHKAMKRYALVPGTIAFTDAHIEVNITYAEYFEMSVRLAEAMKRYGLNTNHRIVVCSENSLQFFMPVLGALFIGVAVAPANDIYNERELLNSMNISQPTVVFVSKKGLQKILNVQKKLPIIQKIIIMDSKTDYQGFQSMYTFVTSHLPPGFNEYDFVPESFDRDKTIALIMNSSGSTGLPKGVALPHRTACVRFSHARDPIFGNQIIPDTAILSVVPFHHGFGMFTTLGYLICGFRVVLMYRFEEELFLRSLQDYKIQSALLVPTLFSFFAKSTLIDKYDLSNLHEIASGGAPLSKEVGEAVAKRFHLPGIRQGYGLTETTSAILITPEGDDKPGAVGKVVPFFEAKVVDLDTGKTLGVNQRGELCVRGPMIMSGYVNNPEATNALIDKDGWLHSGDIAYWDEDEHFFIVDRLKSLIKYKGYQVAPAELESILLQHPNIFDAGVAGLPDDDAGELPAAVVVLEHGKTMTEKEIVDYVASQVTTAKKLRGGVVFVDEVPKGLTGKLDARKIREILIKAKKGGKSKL
3',5'-cyclic-AMP phosphodiesterase 4B (Homo sapiens), sequence (Q07343 whole entry, looked up): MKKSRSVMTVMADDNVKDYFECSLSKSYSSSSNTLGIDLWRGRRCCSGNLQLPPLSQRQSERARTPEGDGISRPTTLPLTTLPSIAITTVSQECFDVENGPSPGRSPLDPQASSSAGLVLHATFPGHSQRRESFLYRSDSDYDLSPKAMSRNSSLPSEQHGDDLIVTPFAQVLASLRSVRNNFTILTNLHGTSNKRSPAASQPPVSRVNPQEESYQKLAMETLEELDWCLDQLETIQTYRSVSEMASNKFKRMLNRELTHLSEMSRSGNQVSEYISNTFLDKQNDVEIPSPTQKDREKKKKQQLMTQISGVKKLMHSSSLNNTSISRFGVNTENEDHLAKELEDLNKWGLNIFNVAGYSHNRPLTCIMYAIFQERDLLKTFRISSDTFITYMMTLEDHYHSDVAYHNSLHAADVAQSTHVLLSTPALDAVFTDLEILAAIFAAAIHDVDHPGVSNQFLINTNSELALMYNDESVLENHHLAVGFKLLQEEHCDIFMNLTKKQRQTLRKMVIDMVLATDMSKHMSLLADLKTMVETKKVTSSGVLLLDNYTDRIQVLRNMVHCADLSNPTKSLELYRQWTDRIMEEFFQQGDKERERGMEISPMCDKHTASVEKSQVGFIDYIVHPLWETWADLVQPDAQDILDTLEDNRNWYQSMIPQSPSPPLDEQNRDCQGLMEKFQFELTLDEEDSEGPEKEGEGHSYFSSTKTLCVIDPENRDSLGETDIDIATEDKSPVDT
Ubiquitin carboxyl-terminal hydrolase 1 (Homo sapiens), sequence (O94782 whole entry, looked up): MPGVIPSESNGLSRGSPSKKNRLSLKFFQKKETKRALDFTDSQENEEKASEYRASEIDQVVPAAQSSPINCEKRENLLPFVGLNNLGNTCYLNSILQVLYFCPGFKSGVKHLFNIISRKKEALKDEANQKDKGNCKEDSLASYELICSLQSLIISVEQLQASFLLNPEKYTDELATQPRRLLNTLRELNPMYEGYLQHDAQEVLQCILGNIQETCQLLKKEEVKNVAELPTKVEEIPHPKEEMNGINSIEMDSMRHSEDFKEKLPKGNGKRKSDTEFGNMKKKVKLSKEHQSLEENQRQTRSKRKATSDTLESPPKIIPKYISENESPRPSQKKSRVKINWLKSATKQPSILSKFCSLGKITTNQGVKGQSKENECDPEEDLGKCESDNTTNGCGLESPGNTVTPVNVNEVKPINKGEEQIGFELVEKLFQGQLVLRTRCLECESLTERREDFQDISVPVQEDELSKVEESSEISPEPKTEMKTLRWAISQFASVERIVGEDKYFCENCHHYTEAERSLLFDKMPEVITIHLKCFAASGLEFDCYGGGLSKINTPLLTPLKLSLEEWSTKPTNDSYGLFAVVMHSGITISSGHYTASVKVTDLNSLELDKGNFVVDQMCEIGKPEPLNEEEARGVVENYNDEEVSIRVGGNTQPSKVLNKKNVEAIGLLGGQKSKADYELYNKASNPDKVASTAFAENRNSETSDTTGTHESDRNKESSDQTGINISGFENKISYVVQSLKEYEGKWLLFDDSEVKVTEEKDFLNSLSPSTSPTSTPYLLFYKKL
Glucocorticoid receptor (Homo sapiens), sequence (P04150 whole entry, looked up, the tested form may be a part): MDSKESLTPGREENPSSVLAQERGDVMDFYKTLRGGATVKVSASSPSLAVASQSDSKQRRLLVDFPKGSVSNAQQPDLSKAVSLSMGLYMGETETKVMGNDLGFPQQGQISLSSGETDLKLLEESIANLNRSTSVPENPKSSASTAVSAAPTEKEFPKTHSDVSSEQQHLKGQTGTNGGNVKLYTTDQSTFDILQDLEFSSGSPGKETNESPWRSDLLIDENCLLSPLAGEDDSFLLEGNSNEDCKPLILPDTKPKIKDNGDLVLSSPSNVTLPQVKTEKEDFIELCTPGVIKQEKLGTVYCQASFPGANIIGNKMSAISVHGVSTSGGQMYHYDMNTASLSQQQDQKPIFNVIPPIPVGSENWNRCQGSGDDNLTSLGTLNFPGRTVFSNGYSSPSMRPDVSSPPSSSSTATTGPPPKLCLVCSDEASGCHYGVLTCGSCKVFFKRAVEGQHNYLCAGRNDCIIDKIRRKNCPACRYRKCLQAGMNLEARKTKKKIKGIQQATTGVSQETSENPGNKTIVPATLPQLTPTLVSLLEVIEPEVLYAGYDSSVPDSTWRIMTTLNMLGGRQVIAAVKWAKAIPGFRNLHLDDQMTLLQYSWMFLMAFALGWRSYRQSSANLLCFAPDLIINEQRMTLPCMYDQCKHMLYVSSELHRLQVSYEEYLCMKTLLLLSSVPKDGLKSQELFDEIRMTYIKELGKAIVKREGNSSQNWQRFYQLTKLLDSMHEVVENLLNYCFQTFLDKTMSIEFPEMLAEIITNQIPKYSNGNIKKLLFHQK

CC(=O)N[C@@H](CC(=O)O)C(=O)O
inactive: outcome [1] | Potency [2] | activity change, negative = inhibition [3] -10.7% | outcome [4] | Potency [5] > 20.6 µM | Potency [6] | outcome [7] | activity change, negative = inhibition ([8]; at 25.7 µM (top of the series)) -1.04% | Potency [9]
-3.12%: max response [8, 15]
-4.28%: max response [8, 16]

Cc1noc(C)c1-c1nc(Nc2ccncc2)c2ccccc2n1
-10.6%: max response [8, 16]
-5.56%: max response [8, 15]
active: Potency [2] 0.1 µM
inactive: outcome [1] | activity change, negative = inhibition [3] -11.9% [at 7.69 µM] | outcome [4] | Potency [5] > 46 µM | Potency [10] > 46 µM | Potency [6] | activity change, negative = inhibition ([8]; at 57.5 µM (top of the series)) -8.29%

C[C@H]1[C@@H](O)[C@@H](C)\C=C/C=C\C=C/C=C\C=C/C=C\C=C/[C@@H](O[C@H]2O[C@@H](C)[C@@H](O)[C@@H](N)[C@@H]2O)C[C@@H]2O[C@](O)(C[C@@H](O)C[C@@H](O)[C@@H](O)CC[C@@H](O)C[C@@H](O)CC(=O)O[C@H]1C)C[C@@H](O)[C@H]2C(=O)O (stereo in doubt)
0.724%: max response [8, 15]
3.85%: max response [8, 16]
inactive: outcome [1] | Potency [2] | activity change, negative = inhibition [3] -11.5% | outcome [4] | Potency [10] > 20.6 µM | Potency [6] | outcome [7] | activity change, negative = inhibition ([8]; at 25.7 µM (top of the series)) 3.52% | Potency [9]

NC(=O)N/N=C\c1ccc([N+](=O)[O-])o1
-2.81%: max response [8, 15]
active: Potency [2] 12.6 µM
inactive: outcome [1] | activity change, negative = inhibition [3] -5.34% | outcome [4] | Potency [5] > 20.6 µM | Potency [10] > 20.6 µM | Potency [6] | outcome [7] | activity change, negative = inhibition ([8]; at 25.7 µM (top of the series)) 0.117% | Potency [9]
-1.91%: max response [8, 16]

COc1ccc2c3c([nH]c2c1)[C@@H]1C[C@@H]2[C@@H](C[C@H](O)[C@H](OC)[C@H]2C(=O)O)CN1CC3
-20%: max response [8, 16]
-18.6%: max response [8, 15]
inactive: outcome [1] | Potency [2] | activity change, negative = inhibition [3] -14.4% | outcome [4] | Potency [5] > 20.6 µM | Potency [6] | outcome [7] | activity change, negative = inhibition ([8]; at 25.7 µM (top of the series)) -2.35% | Potency [9]

C[C@H](Oc1ccccc1)C(=O)N[C@@H]1C(=O)N2[C@@H]1SC(C)(C)[C@@H]2C(=O)O
inactive: outcome [1] | Potency [2] | activity change, negative = inhibition [3] -0.496% | outcome [4] | Potency [10] > 20.6 µM | Potency [6] | outcome [7] | activity change, negative = inhibition ([8]; at 25.7 µM (top of the series)) -0.821% | Potency [9] | Potency [11] | outcome [12] | Potency [13] | activity, negative = inhibition ([14]; parasite line A) 9.22% | activity, negative = inhibition ([14]; parasite line B) 2.55% | Potency (C2A) | Potency (CP217) | Potency (CP250) | Potency (FAB9) | Potency (JCK) | Potency (SC27B)
-3.26%: max response [8, 16]
-5.3%: max response [8, 15]

O=C(O)c1cc2ccccc2c(Cc2cc3ccccc3c(C(=O)O)c2O)c1O (tested in a mixture with another compound)
inactive: outcome [1] | Potency [2] | activity change, negative = inhibition [3] -23% | outcome [4] | Potency [5] > 20.6 µM | Potency [10] > 20.6 µM | Potency [6] | outcome [7] | activity change, negative = inhibition ([8]; at 25.7 µM (top of the series)) 1.36%
-4.55%: max response [8, 16]
-8.55%: max response [8, 15]

NCC[C@H](O)C(=O)N[C@H]1C[C@@H](N)[C@@H](O[C@H]2O[C@@H](CN)[C@@H](O)[C@@H](O)[C@@H]2O)[C@@H](O)[C@@H]1O[C@H]1O[C@@H](CO)[C@@H](O)[C@@H](N)[C@@H]1O
11.3%: max response [8, 16]
11.5%: max response [8, 15]
inactive: outcome [1] | Potency [2] | activity change, negative = inhibition [3] -4.44% | outcome [4] | Potency [5] > 20.6 µM | Potency [6] | outcome [7] | activity change, negative = inhibition ([8]; at 25.7 µM (top of the series)) -0.738%

CC(=O)N(C[C@@H](C)C(=O)O)c1c(I)cc(I)c(N)c1I
inactive: outcome [1] | Potency [2] | activity change, negative = inhibition [3] -3.37% | outcome [4] | Potency [10] > 20.6 µM | Potency [6] | outcome [7] | activity change, negative = inhibition ([8]; at 25.7 µM (top of the series)) 0.163% | Potency [9] | Potency [11] | outcome [12] | Potency [13] | activity, negative = inhibition ([14]; parasite line A) 4.38% | activity, negative = inhibition ([14]; parasite line B) 4.5% | Potency (C2A) | Potency (CP217) | Potency (CP250) | Potency (FAB9) | Potency (JCK) | Potency (SC27B)
2.03%: max response [8, 15]
3.33%: max response [8, 16]

NC(=O)c1ncn([C@H]2O[C@@H](CO)[C@@H](O)[C@@H]2O)n1
-8.81%: max response [8, 15]
-7.48%: max response [8, 16]
inactive: outcome [1] | Potency [2] | activity change, negative = inhibition [3] -18.7% | outcome [4] | Potency [5] > 20.6 µM | Potency [10] > 20.6 µM | Potency [6] | outcome [7] | activity change, negative = inhibition ([8]; at 25.7 µM (top of the series)) 1.03%

CC(=O)OCC(=O)[C@@]1(O)[C@H](C)C[C@@H]2[C@H]3CCC4=CC(=O)C=C[C@]4(C)[C@]3(F)[C@@H](O)C[C@@]21C
inactive: outcome [1] | Potency [2] | activity change, negative = inhibition [3] -0.305% | outcome [4] | Potency [6] | outcome [7] | activity change, negative = inhibition ([8]; at 25.7 µM (top of the series)) -3.21% | Potency [9] | Potency [11] | outcome [12] | activity, negative = inhibition ([14]; parasite line A) 0.4% | activity, negative = inhibition ([14]; parasite line B) -1.7% | Potency (C2A) | Potency (CP217) | Potency (CP250) | Potency (FAB9) | Potency (JCK) | Potency (SC27B)
-18.5%: max response [8, 16]
-15.2%: max response [8, 15]

Cc1cccc(C)c1NC(=O)[C@H](C)N
inactive: outcome [1] | Potency [2] | activity change, negative = inhibition [3] -7.54% | outcome [4] | Potency [10] > 20.6 µM | outcome [7] | activity change, negative = inhibition ([8]; at 25.7 µM (top of the series)) -1.94% | Potency [9] | Potency [11] | outcome [12] | Potency [13] | activity, negative = inhibition ([14]; parasite line A) 7.15% | activity, negative = inhibition ([14]; parasite line B) 10.5% | Potency (C2A) | Potency (CP217) | Potency (CP250) | Potency (FAB9) | Potency (JCK) | Potency (SC27B)
-3.54%: max response [8, 15]
-7.81%: max response [8, 16]
